Assay results from ChEMBL document CHEMBL3988442, “University of Dundee, Small-Polar-MMV Screening Library” (2021).
For some assays here: Entries with a potency or affinity are not part of this list.

Experiments:
Parameters in all cases: scale not given: direction of the effect not stated beside the values
[1] = molecular target: Protein translocase subunit SecA (Escherichia coli (strain K12)) (UniProt P10408); assay: Assay to Identify E. coli SecA ATPase Inhibitors; format: functional; settings: 30 µM
Chain of Protein translocase subunit SecA (Escherichia coli (strain K12)) (P10408 whole entry): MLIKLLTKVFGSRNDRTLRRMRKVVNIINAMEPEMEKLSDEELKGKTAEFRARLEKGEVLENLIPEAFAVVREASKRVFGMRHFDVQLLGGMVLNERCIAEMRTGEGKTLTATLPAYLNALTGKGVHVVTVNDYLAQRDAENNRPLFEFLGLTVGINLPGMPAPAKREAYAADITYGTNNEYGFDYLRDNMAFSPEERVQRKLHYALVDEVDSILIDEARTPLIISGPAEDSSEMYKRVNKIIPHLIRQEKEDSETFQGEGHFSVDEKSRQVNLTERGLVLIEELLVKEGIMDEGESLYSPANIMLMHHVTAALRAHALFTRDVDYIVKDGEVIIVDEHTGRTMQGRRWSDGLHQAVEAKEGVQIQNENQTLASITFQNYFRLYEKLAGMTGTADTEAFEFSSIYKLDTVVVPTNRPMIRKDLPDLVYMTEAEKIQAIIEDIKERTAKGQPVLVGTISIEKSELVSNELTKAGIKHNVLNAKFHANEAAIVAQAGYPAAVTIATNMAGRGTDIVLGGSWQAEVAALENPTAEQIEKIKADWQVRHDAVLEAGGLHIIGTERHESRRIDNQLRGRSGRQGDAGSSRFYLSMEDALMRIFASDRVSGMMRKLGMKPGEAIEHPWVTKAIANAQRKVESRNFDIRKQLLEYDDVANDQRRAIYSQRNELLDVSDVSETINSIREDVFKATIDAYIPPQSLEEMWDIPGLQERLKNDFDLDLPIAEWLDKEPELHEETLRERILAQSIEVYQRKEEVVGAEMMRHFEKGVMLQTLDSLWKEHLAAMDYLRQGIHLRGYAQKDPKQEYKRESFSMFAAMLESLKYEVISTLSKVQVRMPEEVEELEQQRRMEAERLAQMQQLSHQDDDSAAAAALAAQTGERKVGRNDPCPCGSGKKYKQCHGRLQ

[2] = molecular target: T1, Ubiquitin-activating enzyme e1, putative (Leishmania donovani (strain BPK282A1)) (UniProt E9BSI1); assay: Leishmania donovani Ubiquitin Activating Enzyme (LdE1); format: functional; settings: 30 µM
T1 sequence (whole entry): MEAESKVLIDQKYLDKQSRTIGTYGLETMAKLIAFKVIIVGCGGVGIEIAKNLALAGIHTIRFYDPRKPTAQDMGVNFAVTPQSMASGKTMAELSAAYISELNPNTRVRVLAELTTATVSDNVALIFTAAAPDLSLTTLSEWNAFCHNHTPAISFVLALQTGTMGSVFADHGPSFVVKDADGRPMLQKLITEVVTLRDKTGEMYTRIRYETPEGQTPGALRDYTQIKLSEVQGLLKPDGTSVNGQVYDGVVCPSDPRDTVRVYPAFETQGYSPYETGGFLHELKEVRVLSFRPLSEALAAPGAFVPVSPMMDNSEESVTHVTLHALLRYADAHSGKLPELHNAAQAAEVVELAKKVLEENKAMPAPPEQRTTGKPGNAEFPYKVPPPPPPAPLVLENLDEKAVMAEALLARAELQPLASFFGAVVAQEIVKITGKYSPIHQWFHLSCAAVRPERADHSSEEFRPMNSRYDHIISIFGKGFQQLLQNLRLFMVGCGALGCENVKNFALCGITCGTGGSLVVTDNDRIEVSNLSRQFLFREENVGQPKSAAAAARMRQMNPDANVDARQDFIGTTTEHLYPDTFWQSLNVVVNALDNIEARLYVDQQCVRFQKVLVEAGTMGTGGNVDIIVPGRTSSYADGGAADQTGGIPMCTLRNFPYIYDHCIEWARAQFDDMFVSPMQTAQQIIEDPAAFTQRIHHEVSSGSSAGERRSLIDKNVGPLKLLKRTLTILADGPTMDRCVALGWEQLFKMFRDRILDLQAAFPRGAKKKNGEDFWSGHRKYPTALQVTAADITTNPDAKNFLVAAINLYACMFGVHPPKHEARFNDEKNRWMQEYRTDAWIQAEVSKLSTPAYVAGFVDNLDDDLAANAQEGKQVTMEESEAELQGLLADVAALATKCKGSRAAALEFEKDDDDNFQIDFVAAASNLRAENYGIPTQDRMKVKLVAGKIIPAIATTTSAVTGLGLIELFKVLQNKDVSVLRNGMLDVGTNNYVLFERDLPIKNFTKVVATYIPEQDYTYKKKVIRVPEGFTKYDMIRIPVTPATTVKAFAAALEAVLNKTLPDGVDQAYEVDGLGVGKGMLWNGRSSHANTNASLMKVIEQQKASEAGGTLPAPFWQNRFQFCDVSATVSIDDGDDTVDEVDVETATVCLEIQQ

[3] = molecular target: AMP-activated protein kinase, AMPK (Homo sapiens) (UniProt P54646+O43741+P54619+Q9UGJ0+Q9Y478+Q13131+Q9UGI9); assay: AMP-dependent Kinase enzyme assay. An in vitro enzyme assay that detects ADP turnover that is directly proportional to AMPK activity. This uses naive AMPK that is activated during the assay with MK-8722; format: functional; settings: 30 µM
[4] = molecular target: Sialic acid-binding Ig-like lectin 9 (Homo sapiens) (UniProt Q9Y336); assay: Hs-Siglec9 ALPHAscreen SOP 20170721; settings: 10 µM
Chain of Sialic acid-binding Ig-like lectin 9 (Homo sapiens) (Q9Y336 whole entry): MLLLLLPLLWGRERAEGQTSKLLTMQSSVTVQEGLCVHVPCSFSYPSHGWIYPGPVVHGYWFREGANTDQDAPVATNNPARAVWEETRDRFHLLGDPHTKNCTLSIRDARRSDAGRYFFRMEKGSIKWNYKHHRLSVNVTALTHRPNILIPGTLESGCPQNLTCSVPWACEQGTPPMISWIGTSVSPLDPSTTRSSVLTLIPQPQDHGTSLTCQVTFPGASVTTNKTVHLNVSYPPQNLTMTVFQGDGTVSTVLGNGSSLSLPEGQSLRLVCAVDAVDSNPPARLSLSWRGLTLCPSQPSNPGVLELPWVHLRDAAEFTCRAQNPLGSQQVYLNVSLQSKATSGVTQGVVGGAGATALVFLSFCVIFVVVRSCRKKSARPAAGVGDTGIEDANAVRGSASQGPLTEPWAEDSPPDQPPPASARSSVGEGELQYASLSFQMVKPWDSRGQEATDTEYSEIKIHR

[5] = system: Trypanosoma cruzi; assay: Trypanosoma cruzi phosphomannomutase and mannose-1-phosphate guanylyltransferase assay; format: functional; settings: 10 µM
[6] = molecular target: T2, Arginase-2, mitochondrial (Homo sapiens) (UniProt P78540); assay: in vitro enzyme assay to detect the production of urea directly proportional to the activity of Arginase II; format: functional; settings: 33.3 µM; also: in the data most compounds retested in dose-response had high values
T2 sequence (whole entry): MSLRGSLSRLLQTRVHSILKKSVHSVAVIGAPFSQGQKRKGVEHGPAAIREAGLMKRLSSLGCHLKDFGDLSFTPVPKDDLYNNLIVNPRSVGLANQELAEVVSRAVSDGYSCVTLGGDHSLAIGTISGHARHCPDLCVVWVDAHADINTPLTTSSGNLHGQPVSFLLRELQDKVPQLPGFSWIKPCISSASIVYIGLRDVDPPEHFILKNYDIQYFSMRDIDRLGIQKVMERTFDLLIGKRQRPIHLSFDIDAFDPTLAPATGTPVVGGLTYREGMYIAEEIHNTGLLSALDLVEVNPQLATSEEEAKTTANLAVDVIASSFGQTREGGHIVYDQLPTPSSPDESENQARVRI

[7] = molecular target: T3, Proteasome subunit beta (Trypanosoma cruzi) (UniProt O96673); assay: Trypanosoma cruzi proteasome chymotrypsin-like activity (TcProtChymo) assay.; also: in the data most compounds retested in dose-response had high values; format: functional; settings: 9.37 µM
T3 sequence (whole entry): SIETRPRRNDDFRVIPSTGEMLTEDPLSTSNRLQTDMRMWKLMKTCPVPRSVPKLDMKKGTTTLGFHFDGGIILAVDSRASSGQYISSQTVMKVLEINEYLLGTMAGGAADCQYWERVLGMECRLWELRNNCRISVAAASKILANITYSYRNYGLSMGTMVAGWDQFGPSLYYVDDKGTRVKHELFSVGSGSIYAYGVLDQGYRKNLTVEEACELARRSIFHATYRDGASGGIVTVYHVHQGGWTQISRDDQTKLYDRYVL

[8] = species on record: Homo sapiens; assay: To identify inhibition of the IFN signalling (Jak-Stat) pathway via expression of an eGFP reporter gene under the control of an IFN-stimulated response element (ISRE) containing MxA promoter.; format: functional; settings: 30 µM
[9] = molecular target: T4, Tyrosyl-tRNA synthetase, putative (Trypanosoma cruzi (strain CL Brener)) (UniProt Q4DSP6); assay: Trypanosoma cruzi tyrosyl tRNA synthetase (TcYRS) _High Tyrosine SOP; format: functional; settings: 30 µM; also: in the data most compounds retested in dose-response had high values
T4 sequence (whole entry): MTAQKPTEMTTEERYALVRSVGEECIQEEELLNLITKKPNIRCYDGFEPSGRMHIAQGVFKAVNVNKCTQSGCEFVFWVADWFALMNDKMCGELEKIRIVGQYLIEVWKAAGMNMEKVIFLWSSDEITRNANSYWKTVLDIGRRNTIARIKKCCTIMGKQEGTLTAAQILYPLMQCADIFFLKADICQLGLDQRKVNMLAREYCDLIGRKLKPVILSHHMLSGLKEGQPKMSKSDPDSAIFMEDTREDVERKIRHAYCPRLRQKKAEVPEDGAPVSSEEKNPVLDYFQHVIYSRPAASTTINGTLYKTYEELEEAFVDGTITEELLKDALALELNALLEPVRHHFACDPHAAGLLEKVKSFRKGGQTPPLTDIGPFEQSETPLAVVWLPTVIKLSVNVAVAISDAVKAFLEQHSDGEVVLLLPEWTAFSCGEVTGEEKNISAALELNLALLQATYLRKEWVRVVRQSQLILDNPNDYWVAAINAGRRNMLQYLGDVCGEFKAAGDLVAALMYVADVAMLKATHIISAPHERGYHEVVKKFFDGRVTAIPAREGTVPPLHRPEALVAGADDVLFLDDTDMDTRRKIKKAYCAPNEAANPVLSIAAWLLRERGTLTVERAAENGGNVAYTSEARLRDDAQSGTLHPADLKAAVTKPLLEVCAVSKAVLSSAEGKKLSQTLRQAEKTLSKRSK

[10] = molecular target: T4, Tyrosyl-tRNA synthetase, putative (Trypanosoma cruzi (strain CL Brener)); assay: Trypanosoma cruzi tyrosyl tRNA synthetase (TcYRS) SOP; format: functional; settings: 30 µM
[11] = molecular target: Chromo domain-containing protein 1 (Saccharomyces cerevisiae (strain ATCC 204508 / S288c) (Baker's yeast)) (UniProt P32657); assay: ScCHD-1 Enzyme Inhibition Assay; format: functional; settings: 30 µM; also: in the data most compounds retested in dose-response had high values
Chain of Chromo domain-containing protein 1 (Saccharomyces cerevisiae (strain ATCC 204508 / S288c) (Baker's yeast)) (P32657 whole entry, the tested form may be a part): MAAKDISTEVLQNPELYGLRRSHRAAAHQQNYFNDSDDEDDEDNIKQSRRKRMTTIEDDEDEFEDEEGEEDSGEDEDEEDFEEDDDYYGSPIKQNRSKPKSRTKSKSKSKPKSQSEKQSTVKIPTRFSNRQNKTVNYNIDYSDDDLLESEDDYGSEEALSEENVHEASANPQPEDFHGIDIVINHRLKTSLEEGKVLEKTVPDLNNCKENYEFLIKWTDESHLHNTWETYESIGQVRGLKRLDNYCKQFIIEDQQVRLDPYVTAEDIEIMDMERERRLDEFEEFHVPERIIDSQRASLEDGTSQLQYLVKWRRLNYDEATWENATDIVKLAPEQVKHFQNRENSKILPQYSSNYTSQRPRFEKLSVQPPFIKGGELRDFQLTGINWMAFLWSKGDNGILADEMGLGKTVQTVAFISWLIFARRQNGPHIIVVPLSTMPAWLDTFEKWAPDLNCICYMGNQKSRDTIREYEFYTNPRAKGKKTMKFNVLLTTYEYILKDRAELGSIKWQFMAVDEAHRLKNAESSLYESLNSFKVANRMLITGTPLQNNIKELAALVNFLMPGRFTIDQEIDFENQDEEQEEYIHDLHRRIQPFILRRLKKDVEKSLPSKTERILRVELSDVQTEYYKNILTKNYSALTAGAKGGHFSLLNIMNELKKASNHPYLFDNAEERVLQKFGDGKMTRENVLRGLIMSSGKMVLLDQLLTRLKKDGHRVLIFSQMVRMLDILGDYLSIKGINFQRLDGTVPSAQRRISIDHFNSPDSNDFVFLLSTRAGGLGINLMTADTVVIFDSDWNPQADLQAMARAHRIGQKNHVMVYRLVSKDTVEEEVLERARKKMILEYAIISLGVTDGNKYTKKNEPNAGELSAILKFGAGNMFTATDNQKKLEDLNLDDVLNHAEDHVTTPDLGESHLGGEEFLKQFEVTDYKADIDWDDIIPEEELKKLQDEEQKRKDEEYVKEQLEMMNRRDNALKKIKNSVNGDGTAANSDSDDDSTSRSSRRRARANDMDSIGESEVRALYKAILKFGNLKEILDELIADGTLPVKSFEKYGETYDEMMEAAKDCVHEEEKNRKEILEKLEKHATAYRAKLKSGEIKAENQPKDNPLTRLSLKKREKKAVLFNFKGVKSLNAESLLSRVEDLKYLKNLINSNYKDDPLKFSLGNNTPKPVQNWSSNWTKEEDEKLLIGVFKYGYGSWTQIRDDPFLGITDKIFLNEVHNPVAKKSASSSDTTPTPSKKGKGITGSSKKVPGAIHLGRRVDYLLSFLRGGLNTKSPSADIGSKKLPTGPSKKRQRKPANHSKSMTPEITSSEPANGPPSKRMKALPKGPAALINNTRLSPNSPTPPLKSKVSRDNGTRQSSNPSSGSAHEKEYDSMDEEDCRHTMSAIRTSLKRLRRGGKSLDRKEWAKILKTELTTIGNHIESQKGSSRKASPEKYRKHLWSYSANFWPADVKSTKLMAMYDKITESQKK

Row | SMILES | Percent Effect [1] [%] | Percent Effect [2] [%] | Percent Effect [3] [%] | Percent Effect [4] [%] | Percent Effect [5] [%] | Percent Effect [6] [%] | Percent Effect [7] [%] | Percent Effect [8] [%] | Percent Effect [9] [%] | Percent Effect [10] [%] | Percent Effect [11] [%]
1 | Cc1cnc(CN(C)C2CCN(CC(=O)Nc3c(C)n[nH]c3C)C2)o1 (configuration not stated) | 3.19 | 20.2 | 14.2 | -1.23 | -9.54 | 6.84 | 6.63 | 33.5 | 5.42 | 8.86 | -4.79
2 | COc1ccnc(N2CCN(C(=O)CCc3nccs3)CC2)n1 | 0.0461 | 8.11 | -3.33 | 0.0327 | -1.54 | -2.38 | 12.1 | 14.1 | 2.65 | 7.32 | -3.79
3 | COc1ncccc1NC(=O)N1CCC(CN2CCOCC2)CC1 | 2.03 | 2.67 | -10.3 | 11.1 | 5.55 | 17.7 | 7.15 | -13.1 | 2.73 | 6.17 | 0.459
4 | Cc1cc(CN(C)C(=O)NC(C)c2nncn2C)no1 (configuration not stated) | -1.93 | 15.3 | -8.88 | 15.4 | 2.43 | 35.8 | 22.6 | -0.22 | 3.16 | 10.3 | 72
5 | O=C(c1ccco1)N1CCCC(c2cc(C(F)F)n3ncnc3n2)C1 (configuration not stated) | -1.42 | 4.05 | 9.33 | 28.2 | -8.5 | 3.02 | 3.9 | 7.52 | 0 | 3.9 | 3.66
6 | Cc1cnn(CCC(=O)N2CCCC(c3cc(C(N)=O)[nH]n3)C2)c1 (configuration not stated) | -1.91 | 5.41 | -10.4 | 10.5 | 1.79 | -2.4 | -0.901 | 4.5 | 1.48 | 11.1 | -7.36
7 | O=C(c1cccnc1-n1cccn1)N1CCN(CC2CC2)CC1 | -4.46 | 5.41 | -1.98 | 1.24 | -1.54 | -0.952 | 13.1 | -3.39 | 4.76 | 0 | -1.18
8 | CCN(CC)C(=O)Nc1cc2c(cc1SC)OCCO2 | -0.336 | 8.11 | -6.12 | 9.01 | 3.71 | 27.5 | 3.47 | -7.38 | 4.95 | 8.54 | -6.4
9 | Cc1occc1C(=O)N1CCC2(CC1)NC(=O)CC2c1cnn(C)c1 (configuration not stated) | -3.16 | 10.8 | -0.0675 | -1.75 | 1.86 | 7.33 | 9.41 | -9.35 | 0 | 12.8 | 0.845
10 | CCCC(C)CN1CCC(n2cc(C3CCCC3)nn2)CC1 (configuration not stated) | -5.89 | 13.3 | -5.31 | 18.9 | 9.45 | 10.4 | 9.07 | 7.54 | 6.01 | 11.1 | -4.05
11 | CCN(Cc1ccco1)C(=O)Nc1cc(C(F)(F)F)c[nH]c1=O | -7.27 | 10.5 | 0.625 | -6.37 | -2.71 | 0.719 | 2.79 | -6.49 | 4.43 | 13.6 | -9.51
12 | CN(C)S(=O)(=O)c1ccc(OCCNCCn2cccn2)cc1 | -6.54 | 1.27 | 2.35 | -1.53 | -1.13 | 1.5 | 5.15 | 11.8 | -1.04 | -12.7 | -41.4
13 | NC(=O)c1ccc(S(=O)(=O)NC2CCN(Cc3ccccc3)C2=O)cc1 (configuration not stated) | -3.79 | 17.7 | 9.8 | 5.49 | 0.472 | -3.42 | 0.901 | 2.7 | 5.42 | 11.4 | -6.86
14 | CCc1ccc(CCC(=O)N2CCOCC2c2ncon2)cc1 (configuration not stated) | 2.75 | -8.11 | 4.51 | 1.5 | -2.69 | 3.14 | 3.05 | 13.7 | -0.99 | 1.22 | 8.82
15 | CCOc1ccnc(N2CCN(C(=O)c3cccc(C#N)c3)CC2)n1 | -7.73 | 13.2 | -3.41 | 8.57 | -1.77 | -2.88 | 3.47 | 8.64 | 2.46 | 11.1 | 2.13
16 | Cc1csc(N2CCN(C(=O)Cc3ccc(C)s3)CC2)n1 | -4.68 | 10.8 | -9.36 | 4.82 | -6.89 | -5.61 | 25.2 | 15.8 | 12.3 | 11.1 | 1.36
17 | Cc1nc(CNC(C)c2ccc(OCC(=O)NC3CC3)cc2)cs1 (configuration not stated) | -1.09 | 19 | -0.957 | -2.32 | -2.15 | -8.82 | 23.8 | 3.09 | 4.17 | -48.1 | -24.3
18 | Cc1nnc(Nc2cccc(C3CCN(CCO)CC3)n2)s1 | -1.13 | 13.3 | 4.79 | -2.96 | 1.38 | 1.63 | 4.85 | 11.5 | 6.38 | 14.1 | -3.37
19 | Cc1cc(NC(=O)c2nc(N3CCCC3)ncc2Cl)nc(C(C)C)n1 | -0.667 | 5.41 | -5.04 | -2.54 | -8.79 | 3.33 | 17.2 | 2.69 | 9.9 | 8.54 | 0.666
20 | CC(=O)c1c(F)cccc1N1CCC(CS(N)(=O)=O)CC1 | -2 | -2.74 | 4.36 | -0.254 | 0.595 | -2 | 10.4 | 3.02 | 4.17 | 3.7 | -2.94
21 | CC(C)(C)N1CCCN(C(=O)c2csc(S(N)(=O)=O)c2)CC1 | -8.14 | 0 | 1.87 | -9.76 | -5.57 | -2.73 | -0.258 | -7.17 | -3.23 | -6.17 | -1.28
22 | Cc1cc(C(=O)N2CCCCC2C)ccc1NCC(=O)N1CCOCC1 (configuration not stated) | -3.46 | 18.2 | 9.95 | -0.936 | 8.8 | 5.69 | 15.5 | 29.1 | -2.91 | 24.4 | -5.86
